High-throughput results (PubChem)
A-T KAP1 phos – potential ataxia-telangiectasia treatment | F2112 A-T fibroblasts, KAP-1 phosphorylation AlphaLISA; neocarzinostatin DNA damage 30 min before lysis | Potency, µM (series often up to 57.5 µM), actives largely listed as activators | 320,000 tested, 0.19% active | AID 485349; also: nearly all actives have a fitted effect of over 45% in size
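ATM-like activity read as KAP-1 phosphorylation via AlphaLISA donor/acceptor antibody pairs after lysis and 6 hr at 25C. Cells were ATM-null patient fibroblasts (F2112, hTERT), dosed 60 min, then exposed to the DSB inducer NCS for 30 min.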
TCR act – activates T cell receptor signaling; Potency, µM (top dose mostly 9.22 µM), usual class: activators; 330,000 tested, under 10 active; AID 504894; primary human leukocytes, anti-CD3, IL-2 HTRF, 48 h
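Using a-CD3 beads without co-stimulation, primary human leukocytes were exposed to compounds for 48 hr. An HTRF IL-2 kit measured the cytokine, with europium-to-d2 energy transfer producing emission at 665nm upon 320nm excitation.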
A549 tox – kills or reduces viability of A549 cells in Nrf2 counter-screen; A549 ARE-Fluc cells, CellTiter-Fluor viability, 18-24 h; Potency, µM (titrated, usually from 46 µM), actives largely listed as inhibitors; 390,000 tested, 0.16% active; AID 504648
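Cytotoxicity counterscreen: CellTiter-Fluor fluorescence was measured in A549 ARE_Fluc cells after 18-24 h of compound exposure in a concentration series. The subsequent BugLite luminescent read reports ARE-luciferase activity.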
CCT modulator – cytosolic chaperonin activity modulation; purified chaperonin ATPase assay, HTRF ADP detection, 30 min; activity change, % (concentration not given with the values), hits read low; 360,000 tested, 0.3% active; in the data active = activity change below about -30%
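ATPase activity: ADP formed was measured by HTRF Transcreener (665/615 nm ratio) after 30 min at 37 deg C with 10 uM ATP. Compounds screened at one 76 uM concentration against 40 or 20 nM TRiC in Tris pH 7.4/KCl/MgCl2/DTT buffer.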
Nrf2 activator – activates Nrf2 signaling | AID 624171 | AREc32 ARE-luciferase reporter (MCF7-derived line), luminescence, 24 h | 410,000 tested, 0.31% active | Potency, µM (top dose mostly 46.1 µM), most hits filed as activators; also: nearly all actives have a fitted effect of over 65% in size
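Nrf2 activation is followed as ARE-luciferase induction in the AREc32 line after one day of compound treatment; luminescence is read with Steady-Glo.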
Nrf2 block – inhibitors of Nrf2 signaling | A549 ARE-Fluc reporter, luciferase luminescence, 18-24 h | Potency, µM (doses to about 46 µM), usual class: inhibitors | 360,000 tested, 2.1% active; also: nearly all actives have a fitted effect of over 60% in size
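Reporter: ARE-Fluc in A549. Exposure: 18-24 h, 37 °C, 5% CO2, 5% FBS OPTI-MEM. Readouts: fluorescent cytotoxicity (CellTiter-Fluor), then luminescent Nrf2 signal after BugLite.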
Hits are given with their value; - = inactive; ? = inconclusive; . = no result shown; ! = not confirmed by another sample; [ ] = remark or other dose. This is a sample that favours compounds with a hit; in the whole collection about 2.6% have one here. Unless noted, calls follow the shape of the dose curve; as a rule, active = well fitted curve in the direction sought with a large enough effect; inconclusive = small, poorly fitted or top-dose-only effect, or another doubt; inactive = no such curve, though single readings can be large; an effect the other way counts as inactive or inconclusive.

SMILES	A-T KAP1 phos	TCR act	A549 tox	CCT modulator	Nrf2 activator	Nrf2 block
CS(=O)(=O)N1CCc2cc(-c3csc(NC(=O)Cc4cccs4)n3)ccc21	-	-	-	-	-	18µM
N#Cc1ccccc1Cn1cc(/C=C/[N+](=O)[O-])c2ccccc21	-	-	23µM	-	-	?
COc1ccccc1NC(CC(=O)c1ccccc1)C(=O)OCC(=O)c1ccc(Br)cc1 (stereo not given)	-	-	-	-	22.4µM	?
COc1ccccc1/C=C1\SC(=S)N(CCC(=O)NCCCN2CCOCC2)C1=O	-	-	23µM	-	-	?
Cc1ccc(C(CC(=O)NCC2(c3ccccc3)CCCC2)c2ccccc2)c(O)c1 (stereo not given)	.	.	-	.	-	?
O=C1c2ccccc2C(=O)c2[nH]c(=O)[nH]c21	-	-	15µM	-	-	21µM
O=[N+]([O-])c1ccccc1/C=C/C=N/n1c(-c2ccccc2F)n[nH]c1=S	25µM	-	-	-	?	-
Oc1ccc(N2CCN(c3ncnc4sc(-c5ccccc5)cc34)CC2)cc1	-	-	-	-	-	21µM
COCCCNCCCCOc1ccc(Br)cc1Cl	-	-	-	-	-	-
CCOC(=O)N1CCN(CCC(=O)Nc2cccc(Br)c2)CC1	-	-	-	-96!	-	?
CCN(CC)C(=O)C1CCCN(Cc2ccc3c(c2)OCO3)C1 (stereo not given)	.	-	-	-	-	-
Cc1csc(NC(=O)CSCc2c(C)noc2C)n1	-	-	-	-	-	-
Cc1ccc(-c2nnc(N3CCC(C)CC3)c3ccccc23)cc1C	-	-	?	-43.1	-	?
CCN(CC)CCn1c2ccccc2c2cnc(N)c(C#N)c21	-	-	?	-	-	5.2µM
Cc1cccc(OCC(=O)Nc2ccc(N3CCN(C(=O)c4ccco4)CC3)cc2)c1	-	-	-	-	-	21µM
COc1ccc(N(Cc2cccs2)C(=O)c2ccc(OC)c(Cl)c2)cc1	.	.	-	.	-	?
CCC(C)c1ccc(NC(=S)NCCn2cc(Cl)cn2)cc1 (stereo not given)	-	-	-	-39	-	?
COCCn1ccc2c(OCC(=O)NCCc3ccccc3)cccc2c1=O	-	-	-	-	-	-
CC(C)Cn1cc(NC(=O)N2CCN(c3cccc(C(F)(F)F)c3)CC2)c2ccccc2c1=O	.	.	-	.	-	-
Cc1ccc(NC(=O)CSc2ccccc2)cc1S(=O)(=O)N1CCCCC1	-	-	-	-	-	23µM
Cc1ccc(N(CC(=O)Nc2ccc(-c3nc4ccc(C)cc4s3)cc2)S(C)(=O)=O)cc1	-	-	-	-40	-	?
Cc1ccc(C)c(-n2nnnc2SCC(=O)NCCC2=CCCCC2)c1	-	-	.	-	-	18.4µM
O=C(Cc1ccccc1)Nc1ncnc2c1C(c1ccccc1)c1c(ccc3ccccc13)O2 (stereo not given)	-	-	?	.	-	5.2µM
COc1ccc(CN(Cc2ccccc2)C(=O)c2ccno2)cc1COc1ccc(NC(C)=O)cc1	.	.	-	.	.	-
CC1(C(=O)N/N=C/c2ccccc2)CC1(Cl)Cl (stereo not given)	-	-	-	-	-	-
SMILES	A-T KAP1 phos	TCR act	A549 tox	CCT modulator	Nrf2 activator	Nrf2 block
O=C(Nc1ccc(C(=O)O)cc1)Nc1ccc([N+](=O)[O-])cc1	-	-	-	-	-	-
Cc1cccc(NC(=O)Cn2nnc(-c3nc(-c4ccncc4)no3)c2N)c1	.	.	-	.	-	?
CCCCOc1ccc(OCCNC(=O)c2ccco2)cc1	-	-	-	-	-	?
COc1cc(Br)ccc1C1C(C(=O)Nc2ccc(C)cc2C)=C(C)Nc2nnnn21 (stereo not given)	.	.	-	.	-	-
Fc1ccc(-c2cc(C(F)(F)C(F)F)[nH]n2)cc1	?	-	-	-36.9	-	-
O=C(Nc1ccccc1)c1cc2ccccc2c(=O)s1	-	-	-	-	10µM	-
CCCOc1ccc(C(=O)Nc2ccc3oc(-c4ccncc4)nc3c2)cc1	.	.	-	.	-	-
Cc1ccc2nc(-c3ccc(O)c(O)c3)cn2c1	-	-	-	-	-	?
O=S(=O)(c1ccc2c(c1)OCO2)N1CCN(S(=O)(=O)c2c(F)cccc2F)CC1	.	.	-	.	.	-
COc1cccc(NC(=O)C2CCC(CNS(=O)(=O)c3ccc4c(c3)CC(C)N4C(C)=O)CC2)c1 (stereo not given)	-	-	-	-	-	20.6µM
CCN1CCc2c(sc(NC(=O)Cc3ccccc3)c2C(N)=O)C1	-	-	-	-	-	-
Cc1cc(Oc2ccc(C#N)cc2)nc(NCc2ccccc2)n1	-	-	-	-	-	16µM
CCCCN(CC)CCCNC(=O)C1CCN(c2nc3ccc(CC)cc3s2)CC1	.	.	-	.	-	-[9.27 µM]
Cc1ccc(-n2c(C)nc3c(cnn3-c3ccccc3C)c2=O)cc1F	.	.	-	.	-	-
Cc1ccc(NC(=O)CN2C(=O)NC(C)(c3ccccc3)C2=O)c(C)c1 (stereo not given)	-	-	-	-60	-	-
CC1CCCN(S(=O)(=O)c2ccc([N+](=O)[O-])cc2)C1 (stereo not given)	-	-	?	-	-	-
COc1cc(C(=O)Nc2cccc(C)c2C)ccc1OCC(=O)N1CCOCC1	-	-	-	-34	-	-
CC1=C(C(=O)OCc2ccc3c(c2)OCO3)C(c2ccc(O)c([N+](=O)[O-])c2)NC(=O)N1 (stereo not given)	-	-	-	-	-	?
Clc1ccc(-c2cccc3nccn23)c(Cl)c1	.	.	.	-77	-	.
O=C(c1cc(Cl)ccc1Cl)N1CCN(c2ccccn2)CC1	-	-	-	-	-	-
CC(C)CCNC(=O)c1ccc(Cn2c(=O)c3cccn3c3cccnc32)cc1	.	.	-	.	-	-
FC(F)(F)c1ccc2c(c1)ncc1c(-c3ccccc3)nn(-c3ccccc3)c12	.	.	-	.	-	-
COC(=O)c1ccc(S(=O)(=O)N2CCCN(Cc3cccc(Br)c3F)CC2)n1C	40µM	-	-	-	-	?
CCOC(=O)c1cccc(NC(=O)c2ccc(N(C)C)cc2)c1	-	-	-	-	-	16µM
O=C(C1CC1)N1CCC(c2nc(-c3ccc(S(=O)(=O)NCC4CCCO4)cc3)no2)CC1 (stereo not given)	-	-	-	-	-	.
COc1ccc(CNc2ncnc3nc[nH]c23)cc1	.	.	-	.	.	-
O=C(Cc1ccccc1)NN1C(=O)/C(=C/c2ccc(C(=O)O)cc2)SC1=S	-	-	-	-35	-	-
